Among the data in PubChem BioAssay (NCATS) are Potency values, retold here.

Each structure is given as a SMILES string. Records with an inconclusive call do not appear. Activity calls are given as the source filed them. Calls come from the whole dose curve; as a rule, active = well fitted curve in the direction sought with a large enough effect; inconclusive = small, poorly fitted or top-dose-only effect, or another doubt; inactive = no such curve, though single readings can be large; an effect the other way counts as inactive or inconclusive.

One assay deals with 3D7. Nature of the assay: qHTS profiling for inhibitors of Plasmodium falciparum proliferation (AID 504749). Note: nearly all actives have a fitted effect of over 60% in size. Note: potency is the fitted concentration of half-maximal effect. The conditions noted are these: P. falciparum in erythrocytes, SYBR Green DNA, 72 h; series mostly up to 28.7 µM. The essentials: (§1)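 In a 72 h erythrocytic culture (37 C, humidified, 5% CO2) at 2.5% hematocrit and 0.3% starting parasitemia, compounds were tested; SYBR Green I in detergent lysis buffer stained parasite DNA overnight.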
(qHTS replaces the single test concentration by a dilution series.)

The next assay relates to CP185. The assay is described as above. The conditions noted are these: P. falciparum in erythrocytes, SYBR Green DNA, 72 h; series mostly up to 28.7 µM. The method, boiled down:
as §1

In a further assay the test system is CP203. The assay is described as above. To be noted: P. falciparum in erythrocytes, SYBR Green DNA, 72 h; series mostly up to 28.7 µM. The essentials: as §1
In a further assay the test system is CP211. The assay is described as above. The conditions noted are these: P. falciparum in erythrocytes, SYBR Green DNA, 72 h; series mostly up to 28.7 µM. The essentials: as §1
The next assay relates to CP217. The description is as above. To be noted: P. falciparum in erythrocytes, SYBR Green DNA, 72 h; series mostly up to 28.7 µM. The essentials:
as §1

The test system of the next assay is CP250. Described as above. To be noted: P. falciparum in erythrocytes, SYBR Green DNA, 72 h; series mostly up to 28.7 µM. The method, boiled down:
as §1

A further assay deals with CP252. The description is as above. The conditions noted are these: P. falciparum in erythrocytes, SYBR Green DNA, 72 h; series mostly up to 28.7 µM. The method, boiled down: as §1
The subject of the next assay is CP256. Described as above. To be noted: P. falciparum in erythrocytes, SYBR Green DNA, 72 h; series mostly up to 28.7 µM. The method, boiled down: as §1
Another assay has as its system CP262. The description is as above. To be noted: P. falciparum in erythrocytes, SYBR Green DNA, 72 h; series mostly up to 28.7 µM. The method, boiled down:
as §1

The subject of the next assay is CP265. The assay is described as above. To be noted: P. falciparum in erythrocytes, SYBR Green DNA, 72 h; series mostly up to 28.7 µM. The method, boiled down:
as §1

In the next assay the test system is CP291. The description is as above. To be noted: P. falciparum in erythrocytes, SYBR Green DNA, 72 h; series mostly up to 28.7 µM. The essentials:
as §1

The subject of the next assay is CP305. The description is as above. The conditions noted are these: P. falciparum in erythrocytes, SYBR Green DNA, 72 h; series mostly up to 28.7 µM. The essentials:
as §1

In a further assay the test system is CP315. The description is as above. The conditions noted are these: P. falciparum in erythrocytes, SYBR Green DNA, 72 h; series mostly up to 28.7 µM. The essentials:
as §1

Another assay relates to CP335. The assay is described as above. The conditions noted are these: P. falciparum in erythrocytes, SYBR Green DNA, 72 h; series mostly up to 28.7 µM. The essentials: as §1
In another assay the test system is HB3. Described as above. To be noted: P. falciparum in erythrocytes, SYBR Green DNA, 72 h; series mostly up to 28.7 µM. The method, boiled down: as §1
In a further assay the test system is N140. Described as above. To be noted: P. falciparum in erythrocytes, SYBR Green DNA, 72 h; series mostly up to 28.7 µM. The method, boiled down:
as §1

The next assay concerns TAB113. The description is as above. To be noted: P. falciparum in erythrocytes, SYBR Green DNA, 72 h; series mostly up to 28.7 µM. The essentials:
as §1

Assay [1] can be described thus: S16 Schwann cell viability assay (CellTiter-Glo assay) (AID 624031).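 Note: cellular ATP luminescence as a viability measure; nearly all actives have a fitted effect of over 70% in size.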 The essentials: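 Native S16 Schwann cells (rat), serum-containing medium, overnight attachment then 24 h drug exposure at 37 °C/5% CO2. CellTiter-Glo ATP signal; normalized to cell-free and vehicle wells.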
Another assay concerns ECU. Nature of the assay: qHTS profiling for inhibitors of Plasmodium falciparum proliferation (AID 504749). Note: nearly all actives have a fitted effect of over 60% in size. Note: potency is the fitted concentration of half-maximal effect. To be noted: P. falciparum in erythrocytes, SYBR Green DNA, 72 h; series mostly up to 28.7 µM. The essentials:
as §1

The next assay relates to PC15. Described as above. The conditions noted are these: P. falciparum in erythrocytes, SYBR Green DNA, 72 h; series mostly up to 28.7 µM. The method, boiled down: as §1

Regarding `Cc1cc(C)cc(C(=O)OC2CC3CCC(C2)N3C)c1` (stereo unspecified), the Potency entry in the assay on 3D7, in the assay on CP185, in the assay with CP203, in the assay with CP211, in the assay with CP217 and with CP250 was “inactive” throughout. The Potency entry in the assay with CP252, in the assay with CP256, in the assay with CP262, with CP265, in the assay with CP291 and in the assay on CP305 was “inactive” throughout. Moreover, the Potency entry with CP315, in the assay with CP335, in the assay with HB3, in the assay with N140 and in the assay with TAB113 was “inactive” in each case.

For the compound `CCOC(=O)/C=C(C)/C=C/CC(C)CCCC(C)C` (stereo unspecified), the Potency entry (in assay [1]; in the assay on 3D7; in the assay with CP185; with CP203; with CP211; in the assay with CP217) was “inactive” in each case. Also, the Potency result in the assay with CP250, in the assay with CP252, with CP256, in the assay with CP262, with CP265 and in the assay with CP291 was “inactive” in each case. Moreover, the Potency result with CP305, in the assay on CP315, in the assay with CP335, in the assay on ECU, in the assay with HB3 and in the assay with N140 was “inactive” throughout. For the same compound, the Potency result in the assay with PC15 and in the assay with TAB113 was “inactive” throughout.

Take `[S]=[Sb][S][Sb]=[S]`: the Potency result (in assay [1]; with 3D7; in the assay on CP185; in the assay with CP203; with CP211; in the assay with CP217) was “inactive” each time. Further, the Potency result with CP250, in the assay with CP252, in the assay on CP256, in the assay with CP262, with CP265 and with CP291 was “inactive” each time. Also, the Potency entry in the assay on CP305, in the assay with CP315, with CP335, with ECU, with HB3 and with N140 was “inactive” each time. For the same compound, the Potency result in the assay on PC15 and in the assay with TAB113 was “inactive” in each case.

Turning to `CCCCCC(O)C1C(=O)OC(C)C(O)\C=C/C=C\C=C/C=C\C=C(\C)C(O)C(O)C(O)CC(O)CC(O)CC(O)CC(O)CC1O` (stereo unspecified), the Potency entry (in assay [1]; in the assay on 3D7; with CP185; with CP203; with CP211; in the assay on CP217) was “inactive” throughout. For the same compound, the Potency entry with CP250, with CP252, in the assay with CP256, with CP262, in the assay on CP265 and with CP291 was “inactive” in each case. Also, the Potency entry in the assay with CP305, in the assay with CP315, with CP335, with ECU, in the assay with HB3 and in the assay on N140 was “inactive” each time. In addition, the Potency entry with PC15 and in the assay on TAB113 was “inactive” each time.

Turning to `CCCCCCC(=O)O[C@H]1CC[C@H]2[C@@H]3CCC4CC(=O)C=C(C)[C@]4(C)[C@H]3CC[C@]12C` (stereo partly specified), the Potency result (in [1]; in the assay with CP185; in the assay on CP203; with CP211; in the assay on CP217; in the assay on CP250) was “inactive” throughout. Further, the Potency entry in the assay on CP252, in the assay with CP256, in the assay on CP262, with CP265, with CP291 and in the assay with CP305 was “inactive” throughout. Also, the Potency result with CP315, with ECU, with N140 and in the assay with TAB113 was “inactive” throughout. Also, the values for the Potency in the assay with 3D7, in the assay with CP335 and in the assay with HB3 were 11.2 µM (active), 8.49 µM (active) and 11.2 µM (active), respectively.

As for `CN1C2CCC1C(C(=O)O)C(OC(=O)c1ccccc1)C2` (stereo unspecified), the Potency result (in assay [1]; in the assay on 3D7; with CP185; in the assay with CP203; in the assay with CP211; with CP217) was “inactive” throughout. Besides, the Potency entry with CP250, with CP252, with CP256, with CP262, in the assay with CP265 and with CP291 was “inactive” each time. The Potency result in the assay on CP305, with CP315, in the assay with CP335, with ECU, in the assay with HB3 and with N140 was “inactive” in each case. The Potency entry in the assay with PC15 and in the assay on TAB113 was “inactive” each time.
